According to PubChem BioAssay:
The source made the active and inactive calls.

Assay: osmotic lysis modulators in infected erythrocytes, primary screen, PSAC antagonist project, cell-based, P. falciparum Indochina, OD700, 3 h (AID 1156)
Conditions: higher = more signal, called active from +8 up or from −8 down

z-score, inactive:
COCCOC(=O)N1C(=O)[C@@]2(c3ccccc31)[C@H](c1ccc(OCCO)cc1)N1[C@H](c3ccccc3)[C@H](c3ccccc3)OC(=O)[C@H]1[C@@H]2C(=O)N1CCCCCCC1 0.586
CCCCCN1CC=CC23O[C@@H]4/C=C\CCC(C)OC(=O)C4[C@H]2C(=O)N(CCCCCCO)[C@@H]3C1=O (some centres not stated) 0.26
COCCOC(=O)N1C(=O)[C@@]2(c3ccccc31)[C@H](c1ccccc1OCCO)N1[C@H](c3ccccc3)[C@H](c3ccccc3)OC(=O)[C@H]1[C@@H]2C(=O)N1CCCCCCC1 0.0224
C=C[C@@H](OC)[C@H](OC(=O)Nc1ccc(SC)cc1)c1ccc(OCCO)cc1 2.11
COC(=O)[C@@]1(Cc2ccc(F)cc2)[C@H]2c3cc(C(=O)N(C)C)n(Cc4c(CO)[nH]cc(C)c4=O)c3C[C@H]2CN1C(=O)c1ccccc1 0.865
Cc1ccccc1C(O)C1C=CC2C(=O)N(c3ccccc3)C(=O)C2N1Nc1ccc([N+](=O)[O-])cc1 (configuration not stated) 2.6
COc1cc(NN2C(C(O)c3cc(OC)c(OC)c(OC)c3)C=CC3C(=O)N(c4ccccc4)C(=O)C32)cc(OC)c1OC (configuration not stated) 1.27
C=CCC(OC(C)=O)[C@@H]1[C@@H](N(Cc2cccc3ccccc23)C(=O)c2cccc3ccccc23)c2cc(OCCCO)ccc2N1C(=O)c1ccc2ccccc2c1 (some centres not stated) 1.41
COC(=O)[C@@]1(Cc2ccccc2)[C@H]2c3cc(C(=O)N4CCCC4)n(CCSCCO)c3C[C@H]2CN1C(=O)c1ccccc1 0.57
Cc1cccc([C@H]2C[C@H]3C(I)=C[C@@H]2C(=O)[C@]32CO2)c1 0.0129
O=C1C2C=CC(C(O)C=Cc3ccc([N+](=O)[O-])cc3)N(Nc3ccccc3)C2C(=O)N1c1ccccc1 (configuration not stated) 0.478
CC(=O)NCCCC[C@@H]1NC(=O)[C@H]2C[C@@H](C(=O)NCCCCCNC(=O)CS)[C@@H](c3cccc(OCCO)c3)N2C1=O -0.369
C=C[C@H](C)[C@H](OC(=O)Nc1ccc(OC)cc1)c1ccc(OCCO)cc1 0.193
CCOC(=O)C[C@H]1[C@H](OC(=O)c2ccc(C(=O)c3ccccc3)cc2)[C@@H](NC(=O)CC(C)C)c2cc(OCCCO)ccc2N1C(=O)Cc1ccc(OC)cc1 -0.0495
Cc1ccccc1C(O)C1C=CC2C(=O)NC(=O)C2N1Nc1ccc(Cl)cc1Cl (configuration not stated) -1.11
COc1cc2c(cc1O)C(c1ccc(CN3CCCC3)cc1)N(C)CC2 (configuration not stated) 0.247
COc1ccc([Si](C)(C)[C@@H]2[C@@H](CCn3cc([C@H](O)c4ccccc4)nn3)O[C@]3(C(=O)N(Cc4cccc(N5C(=O)c6cccc7cccc5c67)c4)c4ccccc43)[C@H]2C)cc1 1.1
CC(C)(C)OC(=O)CC[C@]1(C(=O)N2CCCCC2)COC(c2ccc(OCCCO)cc2)=N1 1.11
COCCOC(=O)N1C(=O)[C@@]2(c3cc(C#CC4=CCCCC4)ccc31)[C@H](c1ccc(O)cc1)N1[C@H](c3ccccc3)[C@H](c3ccccc3)OC(=O)[C@H]1[C@@H]2C(=O)NC[C@H](O)c1ccccc1 -0.164
CN(C)CCCCCCNC(=O)[C@@H]1C[C@@H]2C(=O)N[C@@H](CCCCN)C(=O)N2[C@@H]1c1ccc(O)cc1 2.87
Cc1ccc(N2C(=O)c3ccccc3[C@](C)(C(=O)NCc3ccccc3)[C@@H]2c2ccc(CO)cc2)nc1 0.385
C=C[C@@H](C)[C@@H](OC(=O)Nc1ccc(SC)cc1)c1ccc(OCCO)cc1 4.42
C=C(/C(=C/C[C@@H](OC(=O)c1ccncc1)c1cccc(OCCO)c1)c1cnc2ccccc2c1)C(C)C 1.32
O=c1cccc(-c2ccco2)o1 -0.394
O=C1C2C=CC(C(O)c3cc(C(F)(F)F)cc(C(F)(F)F)c3)N(Nc3ccccc3F)C2C(=O)N1c1ccccc1 (configuration not stated) -3.51
O=C(N1CCOCC1)[C@@]1(CCS(=O)(=O)c2ccccc2)N=C(c2ccc(OCCCO)cc2)O[C@H]1c1ccccc1 0.265
COCCCNC(=O)[C@@]1(Sc2ccc(C)cc2)CC(=O)N(C(C)C)[C@@H]1c1ccc(CO)cc1I 0.349
